SMN2 splice enh – qHTS Assay for Enhancers of SMN2 Splice Variant Expression. actives 2.8% (n = 210,000). Potency, µM (highest dose often 46.1 µM), actives largely listed as activators. AID 1458, 2008. HEK293 SMN2-luciferase splicing reporter, luminescence, 30-36 h; further: nearly all actives have a fitted effect of over 55% in size
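HEK293 cells carry an SMN2 minigene-luciferase reporter in which exon 7 inclusion puts luciferase in frame. Cells were seeded at 2000 cells/well, attached for 10-12 hours, then exposed to compounds for 30-36 hours at 37C before ONE-Glo luminescence.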
FLuc counter – qHTS profiling assay for firefly luciferase inhibitor/activator using purifed enzyme and Km concentrations of substrates (counterscreen for miR-21 project); Potency, µM (doses to about 57.5 µM), most hits filed as inhibitors; AID 588342, 2011; purified FLuc, Km substrates, luminescence inhibition; Luciferin 4-monooxygenase (Photinus pyralis), P08659; actives 6.9% (n = 360,000); further: nearly all actives have a fitted effect of over 55% in size
Target sequence (P08659 whole entry, looked up): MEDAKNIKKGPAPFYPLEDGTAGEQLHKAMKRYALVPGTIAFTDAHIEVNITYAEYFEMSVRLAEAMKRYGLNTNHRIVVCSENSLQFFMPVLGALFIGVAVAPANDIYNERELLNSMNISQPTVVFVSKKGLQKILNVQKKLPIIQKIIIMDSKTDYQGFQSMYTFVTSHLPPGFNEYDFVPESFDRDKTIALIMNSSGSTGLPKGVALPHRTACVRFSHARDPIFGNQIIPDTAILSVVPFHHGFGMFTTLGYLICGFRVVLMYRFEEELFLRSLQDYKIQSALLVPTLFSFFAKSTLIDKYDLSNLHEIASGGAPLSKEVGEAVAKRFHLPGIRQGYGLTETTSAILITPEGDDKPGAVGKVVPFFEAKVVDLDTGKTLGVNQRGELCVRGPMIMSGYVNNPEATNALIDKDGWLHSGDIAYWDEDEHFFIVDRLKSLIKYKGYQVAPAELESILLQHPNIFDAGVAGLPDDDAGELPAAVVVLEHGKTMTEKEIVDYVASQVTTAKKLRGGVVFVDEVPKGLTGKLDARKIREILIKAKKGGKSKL
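Biochemical qHTS of compounds, final roughly 60 µM downward over six points, against 10 nM purified firefly luciferase using Km concentrations of substrates (10 uM D-luciferin, 10 uM ATP) in Tris acetate pH 7.5 buffer; luminescence output.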
ELG1 repair inh – qHTS screen for small molecules that inhibit ELG1-dependent DNA repair in human embryonic kidney (HEK293T) cells expressing luciferase-tagged ELG1; AID 504467, 2011; Potency, µM (series often up to 46.1 µM), most hits filed as inhibitors; actives 2.3% (n = 330,000); HEK293T ELG1-luciferase reporter, luminescence, 16 h; DNA damage induced by 5-fluorouridine; further: nearly all actives have a fitted effect of over 55% in size
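Luminescence from the luciferase reporter, measured 30 min after ONE-Glo reagent at room temperature, was the read-out. Beforehand, 2,000 cells per well were exposed for 16 hr at 37 °C to 5-fluorouridine together with compound or vehicle.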
ELG1 genotox – qHTS screen for small molecules that induce genotoxicity in human embryonic kidney (HEK293T) cells expressing luciferase-tagged ELG1. HEK293T ELG1-luciferase reporter, luminescence, 16 h. Potency, µM (series often up to 46 µM), actives largely listed as activators. actives 1.3% (n = 330,000); further: nearly all actives have a fitted effect of over 60% in size
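After overnight (16 hr) compound treatment at 37 °C, ELG1-luciferase HEK293T cells were lysed with ONE-Glo; luminescence quantified 30 min later at room temperature.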
Rab9 promoter act – qHTS Assay for Rab9 Promoter Activators; Huh7 Rab9 promoter-luciferase reporter, luminescence, 24 h; AID 485297, 2010; actives 2.8% (n = 320,000); Potency, µM (doses to about 9.22 µM), hits mostly activators; further: nearly all actives have a fitted effect of over 60% in size
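Huh7 cells stably carrying a Rab9 promoter-luciferase reporter, 1500 cells per well in OP-MEM I with 10% FBS, treated with compound 24 hours at 37C. Luciferase activity read by luminescence after 10 minutes with Amplite reagent.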
NPC1 promoter act – qHTS Assay for NPC1 Promoter Activators; Huh7 NPC1 promoter luciferase reporter, 24 h; actives 2.4% (n = 320,000); AID 485313, 2010; Potency, µM (series often up to 9.22 µM), most hits filed as activators; further: nearly all actives have a fitted effect of over 60% in size
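In 1536-well qHTS, Huh7 cells harboring an NPC1 promoter–luciferase construct received compound for 24 h; activation was quantified by luminescence following luciferase reagent addition.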
Large screens that a line does not name were inactive. Shown are actives, neighbours in structure and some others; about 9.2% of the full set was active somewhere. The call rests on the fitted dose curve; in most records, active means well fitted curve in the direction sought with a large enough effect; inconclusive means small, poorly fitted or top-dose-only effect, or another doubt; inactive means no such curve, though single readings can be large; an effect the other way counts as inactive or inconclusive.

CCCCn1c(=O)[nH]c2nc3cc(N)ccc3nc2c1=O	SMN2 splice enh inconclusive, ELG1 repair inh inconclusive, Rab9 promoter act 3.2µM, NPC1 promoter act inconclusive
CN(C)CCCNC(=O)C(=O)NCC1CCCO1 (stereo unspecified)	none
O=C(NC12CC3CC(CC(C3)C1)C2)c1ccc(-c2ccc(Cl)cc2)o1	SMN2 splice enh 16µM, FLuc counter inconclusive, ELG1 repair inh inconclusive, ELG1 genotox inconclusive, Rab9 promoter act 3.2µM, NPC1 promoter act inconclusive
Cc1cc(C(=O)COc2cccc3cccnc23)c(C)n1C	SMN2 splice enh inconclusive, FLuc counter 17µM, ELG1 repair inh inconclusive, NPC1 promoter act inconclusive
CCOC(=O)c1ccccc1N/C=C/C(=O)c1cccs1	FLuc counter inconclusive, Rab9 promoter act inconclusive (no result: SMN2 splice enh)
Cc1ccc(N/C=C/C(=O)c2sc(-c3ccccc3)nc2C)cc1	FLuc counter 6µM, ELG1 repair inh inconclusive
COc1ccc(-c2cnc(C)o2)cc1S(=O)(=O)Nc1c(C)cc(C)cc1C	none (no result: SMN2 splice enh, ELG1 repair inh, ELG1 genotox, Rab9 promoter act, NPC1 promoter act)
Cc1ccc(Cn2c(CN3CCC(C(=O)NCc4ccccc4C)CC3)cc3ccccc32)cc1	none (no result: SMN2 splice enh, ELG1 repair inh, ELG1 genotox, Rab9 promoter act, NPC1 promoter act)
Cc1ccc2c(c1)Cc1c(nc(-c3ccc(F)cc3)nc1SCC(=O)N1CCCCC1)O2	none (no result: ELG1 repair inh, ELG1 genotox, Rab9 promoter act, NPC1 promoter act)
O=C(O)c1ccc(NC(=O)c2ccccc2NC(=O)c2cccc(Br)c2)cc1	FLuc counter 11µM (no result: SMN2 splice enh)
Cn1c(CN2CCOCC2)nc2cc(NC(=O)c3ccc(F)cc3)ccc21	ELG1 repair inh inconclusive (no result: SMN2 splice enh)
O=C(N/N=C/c1cccc(O)c1)c1ccc2c(c1)OCCO2	FLuc counter 1.7µM, ELG1 repair inh inconclusive, ELG1 genotox inconclusive, NPC1 promoter act inconclusive (no result: SMN2 splice enh)
O=C(c1ccc2c(=O)n3c(nc2c1)CCCCC3)N1CCCCC1	ELG1 repair inh inconclusive (no result: SMN2 splice enh)
O=C(Nc1ccc(Cl)cc1)c1cc2c(Cl)nc3ccccc3c2s1	none (no result: ELG1 repair inh, ELG1 genotox, Rab9 promoter act, NPC1 promoter act)
O=C(c1ccc(-c2ccccc2)cc1)N1CCCC1	FLuc counter inconclusive, ELG1 repair inh inconclusive, ELG1 genotox inconclusive
COc1ccc(-c2cc(C(=O)NC3CCCCC3)no2)cc1OC	none (no result: SMN2 splice enh)
Cc1ccc(C)c(NC(=O)Cn2cc(C(=O)c3cccs3)c3ccccc32)c1	none (no result: ELG1 repair inh, ELG1 genotox, Rab9 promoter act, NPC1 promoter act)
CCc1nnc(NS(=O)(=O)c2ccc(NC(=S)NC(=O)/C=C/c3ccc(F)cc3)cc2)s1	none
CCOC(=O)c1c(C)[nH]c(C)c1S(=O)(=O)N(C)CC(=O)Nc1ccc(C)c(F)c1	none (no result: SMN2 splice enh, ELG1 repair inh, ELG1 genotox, Rab9 promoter act, NPC1 promoter act)
Cc1ccccc1NC(=O)c1cccc(S(=O)(=O)N2CCCCC2)c1	none (no result: SMN2 splice enh)
O=C(COC(=O)c1c[nH]c(=O)[nH]c1=O)Nc1ccccc1	none
S=C(Nc1ccc(Cl)cc1)N1CCCCC1	FLuc counter 12µM
Cc1ccc(NC(CC(=O)c2ccccc2)C(=O)O)cc1Cl (stereo unspecified)	FLuc counter 2.1µM, ELG1 repair inh inconclusive, ELG1 genotox inconclusive, Rab9 promoter act inconclusive (no result: SMN2 splice enh)
Cc1ccccc1C(=O)Nc1nc2c(s1)CC(C(C)(C)C)CC2 (stereo unspecified)	FLuc counter 6µM (no result: SMN2 splice enh, ELG1 repair inh, ELG1 genotox, Rab9 promoter act, NPC1 promoter act)
CN1CCN(C(=O)c2cc3ccccc3[nH]2)CC1	none (no result: SMN2 splice enh)
CCCCc1cc2c(cn1)=C(OC(=O)CCC(=O)OC)C(C)(OC(=O)CC)C(=O)C=2 (stereo unspecified)	none (no result: FLuc counter, ELG1 repair inh, ELG1 genotox, Rab9 promoter act, NPC1 promoter act)
CCN(CC)CCNC(=O)c1ccc(-c2nc(CS(=O)(=O)c3ccc(C)cc3)c(C)o2)cc1	none (no result: SMN2 splice enh, ELG1 repair inh, ELG1 genotox, Rab9 promoter act, NPC1 promoter act)
O=C1CNC(=S)N1c1nc(-c2ccccc2)cs1	SMN2 splice enh 11µM, FLuc counter 2.7µM, ELG1 repair inh inconclusive, ELG1 genotox inconclusive, Rab9 promoter act 2.8µM, NPC1 promoter act 2.8µM
O=C(CSc1ccc(-c2ccc(-n3cccn3)cc2)nn1)Nc1ccccc1F	FLuc counter 0.6µM, ELG1 repair inh inconclusive, ELG1 genotox inconclusive (no result: SMN2 splice enh)
O=C(Nc1ccc(Cl)c(Cl)c1)C1=Cc2ccccc2OC1	SMN2 splice enh inconclusive, FLuc counter 11µM, ELG1 repair inh inconclusive, ELG1 genotox inconclusive, Rab9 promoter act 2.5µM, NPC1 promoter act inconclusive
CC(=O)N(C)c1ccc(NC(=O)COc2ccc(Br)cc2C)cc1	FLuc counter inconclusive
O=C(Nc1ccc(N=Nc2ccccc2)cc1)c1ccc(Cl)cc1Cl	none
COc1ccc(/C=N/NC(=S)SC)cc1OC	FLuc counter 10.7µM
O=C(CC(C(=O)O)c1cccc(Cl)c1)c1ccccc1 (stereo unspecified)	none (no result: SMN2 splice enh)
CCCC1c2ccc(C)n2CCN1C(=O)Nc1ccccc1Cl (stereo unspecified)	SMN2 splice enh inconclusive, FLuc counter 12µM, ELG1 repair inh inconclusive
CCOC(=O)c1[nH]c2ccc(F)cc2c1NC(=O)C(C)N1CCc2cc(OC)c(OC)cc2C1 (stereo unspecified)	ELG1 repair inh 4.1µM
CCc1c(C)sc2nc3c(C(=O)N4CCOCC4)cc(C(=O)c4ccccc4O)cn3c(=O)c12	ELG1 repair inh inconclusive
O=C(CS(=O)(=O)c1ccccc1)Nc1ccccn1	none
CC1CC(C)CN(S(=O)(=O)c2cccc3cccnc23)C1 (stereo unspecified)	none

Compound activity deposited in PubChem by National Center for Advancing Translational Sciences (NCATS).
